High-throughput results: PubChem, National Center for Advancing Translational Sciences (NCATS)
Rab9 prom act: activates the Rab9 promoter. Huh7 Rab9 promoter-luciferase reporter, luminescence, 24 h. Potency, µM (titrated, usually from 9.22 µM), inactives show at the highest dose activation, negative = inhibition, actives largely listed as activators. hit rate 2.8% among 320,000; also: % of control where 0% means no effect; nearly all actives have a fitted effect of over 60% in size
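Using Huh7 cells stably transfected with Rab9 promoter–luciferase, compounds were incubated 24 h at 37 °C, 5% CO2; luciferase luminescence was read 10 min after reagent addition.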
SMN2 splice up: SMN2 splice variant enhancement. HEK293 SMN2-luciferase splicing reporter, luminescence, 30-36 h. Potency, µM (titrated, usually from 46.1 µM), inactives show top-dose activity change, positive = activation, usual class: activators. hit rate 2.8% among 210,000; also: % of control where 0% means no effect; nearly all actives have a fitted effect of over 55% in size
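HEK293 cells carry an SMN2 […]–luciferase reporter in which exon 7 inclusion puts luciferase in frame. Cells were plated 10-12 h before compound addition, then incubated 30-36 h at 37C. ONE-Glo luminescence was read; sodium butyrate at 4.5 mM final served as control.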
NPC1 prom act: activates the NPC1 promoter. Huh7 NPC1 promoter luciferase reporter, 24 h. Potency, µM (top dose mostly 9.22 µM), inactives show at the highest dose activation, hits mostly activators. hit rate 2.4% among 320,000; also: % of control where 0% means no effect; nearly all actives have a fitted effect of over 60% in size
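Luminescence from an NPC1 promoter-driven luciferase reporter in stably transfected Huh7 cells was measured after 24 h compound treatment at 37 °C, followed by 10 min ambient incubation with luciferase detection reagent.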
FLuc counter: inhibits or activates purified firefly luciferase, miR-21 counter-screen | hit rate 6.9% among 360,000 | purified FLuc, Km substrates, luminescence inhibition | Potency, µM (doses to about 57.5 µM), inactives show at the highest dose activity change, negative = inhibition, actives largely listed as inhibitors | AID 588342;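 also: plate controls were vehicle for no effect and reference inhibitor for full effect; nearly all actives have a fitted effect of over 55% in size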
Target sequence (P08659 whole entry, looked up): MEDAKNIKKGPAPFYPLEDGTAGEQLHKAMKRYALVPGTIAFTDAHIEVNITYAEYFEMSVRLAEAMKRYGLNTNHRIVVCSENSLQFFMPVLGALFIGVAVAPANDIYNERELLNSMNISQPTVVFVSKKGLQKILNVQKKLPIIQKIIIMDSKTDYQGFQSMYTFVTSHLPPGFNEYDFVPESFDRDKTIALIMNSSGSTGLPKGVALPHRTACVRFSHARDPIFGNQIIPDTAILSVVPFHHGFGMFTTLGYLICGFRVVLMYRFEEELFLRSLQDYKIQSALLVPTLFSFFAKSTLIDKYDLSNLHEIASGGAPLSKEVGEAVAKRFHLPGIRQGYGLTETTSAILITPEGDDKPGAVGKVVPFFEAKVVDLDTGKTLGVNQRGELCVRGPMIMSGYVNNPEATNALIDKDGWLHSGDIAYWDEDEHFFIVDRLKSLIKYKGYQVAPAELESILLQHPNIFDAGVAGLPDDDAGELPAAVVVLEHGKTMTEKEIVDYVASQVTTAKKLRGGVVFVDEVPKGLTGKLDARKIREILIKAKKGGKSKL
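Biochemical qHTS of compounds, final roughly 60 µM downward over six points, against 10 nM purified firefly luciferase using Km concentrations of substrates (10 uM D-luciferin, 10 uM ATP) in Tris acetate pH 7.5 buffer; luminescence output.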
ELG1 genotox: inducers of genotoxicity in HEK293T ELG1-luciferase cells; HEK293T ELG1-luciferase reporter, luminescence, 16 h; Potency, µM (top dose mostly 46 µM), for inactives: at the top dose activity change, positive = activation, most hits filed as activators; hit rate 1.3% among 330,000; also: % of control where 0% means no effect; nearly all actives have a fitted effect of over 60% in size
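Quantitative HTS format in 1536-well plates. HEK293T ELG1-luciferase reporter cells receive test compound and are incubated 16 hr at 37 °C, 5% CO2; ONE-Glo added, 30 min room temperature, then luminescence read.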
Numbers without * were called inactive; ? = inconclusive; · = no result given; [ ] = another dose, or the depositor's remark. Only some compounds are listed: those with a hit (about 7.4% of all), similar ones and a draw of the others. Calls follow the shape of the dose curve; as a rule, active = well fitted curve in the direction sought with a large enough effect; inconclusive = small, poorly fitted or top-dose-only effect, or another doubt; inactive = no such curve, though single readings can be large; an effect the other way counts as inactive or inconclusive. Potency is read from the fitted curve at half-maximal effect.

SMILES	Rab9 prom act	SMN2 splice up	NPC1 prom act	FLuc counter	ELG1 genotox
O=c1oc2cc(OCc3ccc(C(F)(F)F)cc3)ccc2cc1-c1ccccn1	-3%	-4%	-4%	0%	-3%
O=C(Nc1nc2cc3c(cc2s1)OCCO3)C1CCCCC1	0.32µM*	·	0.5µM*	0.43µM*	?
Cc1ccc(-n2cc(C(=O)c3ccc(F)cc3)nn2)cc1Cl	0.5µM*	7.1µM*	0.5µM*	0.24µM*	?
Cc1ccc(-c2csc(N/N=C/c3ccco3)n2)c(C)c1	18%	4µM*	14%	-13%	19%
COc1ccc(CNC(=O)Cc2c(C)c3c(cc(C)c4c(C)c(C)oc43)oc2=O)cc1OC	·	5%	·	6%	·
C/C(=N\NC(=O)c1ccc(Br)cc1)c1cccnc1	?	·	26%	13µM*	?
O=C(COc1ccc(Br)cc1Cl)c1ccc[nH]1	4µM*	?	?	19µM*	12%
O=C(CN1C(=O)S/C(=C\c2ccc(C(=O)O)cc2)C1=O)Nc1ccccc1	3%	·	-1%	-14%	-2%
O=C(COc1ccccc1)Nc1ccc(-c2nnc(-c3ccco3)o2)cc1	1.1µM*	13µM*	?	1%	10%
Cc1ccc(NC(=O)CCc2c(C)nc3cc(-c4ccccc4)nn3c2C)cc1F	·	19%	·	11µM*	·
CCCN(C(=O)CCc1nc(-c2ccc(OC)cc2)no1)c1ccccc1F	·	-15%	·	-4%	·
O=C(NCCc1ccccc1)c1noc2c1CCc1ccccc1-2	?	16%	17%	-16%	8%
CCCCN1C(=O)c2[nH]nc(-c3ccccc3O)c2C1c1ccc(OCc2ccccc2)cc1 (stereo unspecified)	·	0%	·	-3%	·
COc1c(O)ccc2c1CN1CCc3cc4c(cc3[C@@H]1C2)OCO4	·	-6%[9.22 µM]	·	·	·
Cc1cc(=O)n2c(C(=O)Nc3ccc(C)c(Cl)c3)c(C(=O)Nc3ccccc3)sc2n1	·	3%	·	-5%	·
Cc1nn(-c2ccc(Cl)c(Cl)c2Cl)c(=O)c2ccccc12	3%	-12%	-3%	2%	-3%
COc1ccc(C)c2sc(=NC(=O)c3cccc(N4C(=O)CCC4=O)c3)n(C)c12	?	·	?	6.7µM*	?
Cc1ccc(C)c(OCC(=O)N/N=C\c2cccn2C)c1	-3%	5%	0%	3%	-2%
O=C1CCC/C1=C/Nc1ccc(Cl)cc1	22%	3%	1%	-17%	11%
CCC1(C)CC(=O)c2c(ccc3oc(C(=O)NCc4ccccc4)c(C)c23)O1 (stereo unspecified)	·	22µM*	·	9.5µM*	·
Cc1cccc(OCC(=O)Nc2cccc(-c3nc4ccccc4s3)c2)c1	·	3.2µM*	·	6µM*	·
O=[N+]([O-])c1cccc(S(=O)(=O)Nc2ccc(-c3ccc(N4CCCC4)nn3)cc2)c1	-3%	·	5%	30µM*	14%
O=C(CCCN1C(=O)/C(=C/c2cccs2)SC1=S)Nc1cc([N+](=O)[O-])ccc1O	0%	·	-6%	8%	-1%
O=C(CCCOc1ccc(Cl)cc1)N1CCOCC1	-5%[1.84 µM]	18%	-1%	-18%	?
O=C(O)CNS(=O)(=O)c1cccc(Cl)c1	-2%	·	1%	2%	0%
SMILES	Rab9 prom act	SMN2 splice up	NPC1 prom act	FLuc counter	ELG1 genotox
CCc1c(C(=O)NNC(=S)NC2CCCCC2)csc1C	22%	1.6µM*	17%	-2%	-3%
COc1ccccc1CC(=O)NCc1csc(-c2cccs2)n1	?	·	?	17µM*	16%
O=C(Nc1ccc2nn(-c3ccccc3)nc2c1)c1ccc(Br)o1	4%	3%	3%	1%	?
COC(=O)N/N=C(\C)c1cccs1	-5%	·	-2%	4%	7%
Cc1ccc(NC(=O)c2cc3ccccc3o2)nc1	3.2µM*	·	4µM*	1.9µM*	0.73µM*
O=C(CSc1nnc(NCc2ccccc2)s1)c1ccco1	10%	9%	17%	15µM*	5%
CCCC(=O)Nc1cc2nn(-c3ccc(OC)cc3)nc2cc1C	·	22%	·	?	·
CN(C)c1ccc(/C=N/NC(=O)C(=O)N2CCCCCC2)cc1	-4%	·	0%	-23%	5%
CCC(Cn1nnc2ccccc2c1=O)NC(=O)Nc1cc(OC)cc(OC)c1 (stereo unspecified)	·	-2%	·	-8%	·
CCOc1ccccc1NC(=O)c1ccc2c(Cl)c3c(nc2c1)CCC3	·	22%	·	0.85µM*	·
CN1C(=O)/C(=C/C=C2\SCCN2C)SC1=S	3.2µM*	2.5µM*	2.5µM*	1.9µM*	?
CCOc1ccc(-c2nnc(SCC(=O)NCCc3ccccc3)nc2-c2ccc(OCC)cc2)cc1	·	·	·	6%	·
CCOC(=O)c1ccc(NC(=O)C2CCCO2)cc1 (stereo unspecified)	6.3µM*	43%	?	?	27%
CC(=O)[C@@]1(N=Nc2ccc(S(N)(=O)=O)cc2)CCOC1=O	·	-12%[9.22 µM]	·	·	·
Cc1cccc(NC(=O)CSc2nc3ccccc3o2)c1	0.89µM*	?	1.4µM*	?	1.5µM*
Cc1ccc(CN(Cc2ccco2)C(=O)COc2ccc(Cl)cc2)o1	·	-6%	·	-19%	·
Cc1ccc(N2C(=O)c3ccccc3C2C(=O)c2cc(C)ccc2O)cc1 (stereo unspecified)	21%	13µM*	23%	?	-1%
CC(=O)N1CCN(c2nc3ccc(Br)cc3s2)CC1	?	·	3.2µM*	15µM*	?
COc1ccccc1-c1c(C)nn2c(-c3ccccc3)cc(C)nc12	-3%	·	-3%	?	-7%
COC(=O)CN1C(=O)CSc2ccc(S(=O)(=O)Nc3c(C)cc(C)cc3C)cc21	·	·	·	5%	·
COc1cccc(C(=O)Cn2c(NCCO)nc3ccccc32)c1	1%	4%	-2%	-2%	0%
O=c1cc(/C=C/c2ccccc2)oc2ccccc12	2.2µM*	11µM*	?	6µM*	2.6µM*
Cc1ccc(-c2cccc(OC(=O)c3ccccc3F)c2)cc1	7%	17%	-8%	5.4µM*	8%
c1ccc(Nc2nc(-c3ccccn3)cs2)cc1	·	13µM*	·	3.8µM*	·
O=c1oc2ccccc2cc1O	·	-5%	·	·	·
SMILES	Rab9 prom act	SMN2 splice up	NPC1 prom act	FLuc counter	ELG1 genotox
COc1ccc2c(c1)C(=O)[C@@H](OC(=O)NS(=O)(=O)c1ccc(C)cc1)[C@H](c1ccc(OC)c(Br)c1)O2	·	7%	·	·	·
CC(=O)c1cccc(NC(=O)c2csc3c2CCCCC3)c1	21%	20%	16%	13µM*	1%
COc1ccccc1CN1CC2(CCN(C(=O)c3cccc(F)c3)CC2)C1	·	-5%	·	·	·
CCN(c1ccccc1)S(=O)(=O)c1ccc2[nH]cc(C(=O)NCc3ccc(C)cc3)c(=O)c2c1	·	·	·	-5%	·
COc1ccccc1OCc1ccc(C(=O)Nc2ccccc2)cc1	?	·	?	-17%	7%
O=C(c1cccc(Cl)c1)N1CCN(c2ccc(N3CCOCC3)nn2)CC1	-1%	·	-3%	3%	3%
